Compound activity as filed in PubChem.
NPC1 prom act – activates the NPC1 promoter | Huh7 NPC1 promoter luciferase reporter, 24 h | Potency, µM (series often up to 9.22 µM), for inactives: at the highest dose activation, usual class: activators | 320,000 compounds, 2.4% hits; further: % of control where 0% means no effect; nearly all actives have a fitted effect of over 60% in size
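Stable NPC1-promoter luciferase Huh7 line; cpd (DMSO) 24 h, 37 °C, 5% CO2; Amplite luciferase reagent 10 min RT; luminescence readout. qHTS format.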
SMN2 splice up – enhancers of SMN2 splice variant expression; HEK293 SMN2-luciferase splicing reporter, luminescence, 30-36 h; Potency, µM (series often up to 46.1 µM), for the others: at the highest dose activity change, positive = activation, most hits filed as activators; 210,000 compounds, 2.8% hits; AID 1458; further: % of control where 0% means no effect; nearly all actives have a fitted effect of over 55% in size
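qHTS luciferase splicing reporter: luminescence rises when SMN2 exon 7 is included in transfected HEK293 cells. Compound exposure lasted 30-36 h at 37C, with 4.5 mM final sodium butyrate as control, followed by a ONE-Glo read.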
ELG1 genotoxic – inducers of genotoxicity in HEK293T ELG1-luciferase cells | HEK293T ELG1-luciferase reporter, luminescence, 16 h | Potency, µM (titrated, usually from 46 µM), for inactives: at the top dose activity change, positive = activation, most hits filed as activators | 330,000 compounds, 1.3% hits | AID 504466; further: % of control where 0% means no effect; nearly all actives have a fitted effect of over 60% in size
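HEK293T cells expressing luciferase-tagged ELG1 were treated with compound or DMSO for 16 hr at 37°C. Luciferase activity was then read after 30 min with ONE-Glo at room temperature; rising signal flags genetic stress.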
ELG1 DNA repair – blocks ELG1-dependent DNA repair in HEK293T cells; Potency, µM (series often up to 46.1 µM), for the others: at the highest dose activity change, negative = inhibition, usual class: inhibitors; AID 504467; HEK293T ELG1-luciferase reporter, luminescence, 16 h; DNA damage induced by 5-fluorouridine; 330,000 compounds, 2.3% hits; further: on the % scale 0 is the no-effect control and ±100 the full control effect; nearly all actives have a fitted effect of over 55% in size
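HEK293T cells expressing luciferase-tagged ELG1 (2,000/well) received 5-Fluorouridine plus compound or DMSO for 16 hr at 37 °C. Luciferase was read by ONE-Glo luminescence after 30 min at room temperature.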
Rab9 prom act – activators of Rab9 promoter; Huh7 Rab9 promoter-luciferase reporter, luminescence, 24 h; Potency, µM (top dose mostly 9.22 µM), without a hit: at the top dose activation, negative = inhibition, usual class: activators; 320,000 compounds, 2.8% hits; AID 485297; further: % of control where 0% means no effect; nearly all actives have a fitted effect of over 60% in size
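Rab9 promoter-driven luciferase in stably transfected Huh7 cells; 1500 cells/well rested 2 h, exposed to compound in DMSO for 24 h at 37 °C, 5% CO2. Luminescence read 10 min after adding luciferase reagent at ambient temperature.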
FLuc modulator – firefly luciferase modulation, counter-screen for miR-21 project; Potency, µM (top dose mostly 57.5 µM), for inactives: at the highest dose activity change, negative = inhibition, most hits filed as inhibitors; 360,000 compounds, 6.9% hits; purified FLuc, Km substrates, luminescence inhibition; P08659;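 further: plate controls were vehicle for no effect and reference inhibitor for full effect; nearly all actives have a fitted effect of over 55% in size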
Target sequence (P08659 whole entry, looked up): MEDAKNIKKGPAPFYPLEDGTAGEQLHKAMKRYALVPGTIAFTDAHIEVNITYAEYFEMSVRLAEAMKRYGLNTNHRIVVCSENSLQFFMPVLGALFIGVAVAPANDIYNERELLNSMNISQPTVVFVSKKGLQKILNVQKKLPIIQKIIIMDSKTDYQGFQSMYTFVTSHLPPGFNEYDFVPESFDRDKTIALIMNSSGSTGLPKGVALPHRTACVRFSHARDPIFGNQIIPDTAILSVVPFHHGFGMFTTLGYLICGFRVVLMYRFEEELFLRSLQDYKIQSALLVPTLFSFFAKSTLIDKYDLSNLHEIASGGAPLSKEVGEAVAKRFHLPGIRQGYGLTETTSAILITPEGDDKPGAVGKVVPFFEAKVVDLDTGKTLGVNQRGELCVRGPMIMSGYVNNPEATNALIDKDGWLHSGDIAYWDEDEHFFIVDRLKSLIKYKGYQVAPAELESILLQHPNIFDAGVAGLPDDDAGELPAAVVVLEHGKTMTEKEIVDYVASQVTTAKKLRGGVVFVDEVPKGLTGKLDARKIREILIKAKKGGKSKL
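Purified P. pyralis luciferase (10nM final) with 10uM D-luciferin and 10uM ATP (Km levels) in 50mM Tris acetate pH 7.5, 10mM Mg acetate, 0.01% Tween-20, 0.05% BSA; qHTS 6-point titration, ~60 µM downward; luminescence read.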
Numbers without * were called inactive; ? = inconclusive; · = no result given; [ ] = remark or other dose. Rows were chosen to be rich in hits. Some 9.2% of all compounds tested hit in one or more screens of this group. The call rests on the fitted dose curve; in most records, active means well fitted curve in the direction sought with a large enough effect; inconclusive means small, poorly fitted or top-dose-only effect, or another doubt; inactive means no such curve, though single readings can be large; an effect the other way counts as inactive or inconclusive. Potency means the concentration at half of the fitted maximal effect.

SMILES	NPC1 prom act	SMN2 splice up	ELG1 genotoxic	ELG1 DNA repair	Rab9 prom act	FLuc modulator
COc1cc(/C=C/c2nc3ccccc3c(=O)[nH]2)cc(OC)c1OC	-5%	·	12%	35%	0%[1.84 µM]	?
COc1cccc(-c2nc(NC(C)(C)C)c3ccccc3n2)c1O	0%	·	-7%	?	7%	-3%
Cc1[nH]c2ccccc2c1C(=O)COc1ccccc1	16%	·	14%	?	24%	?
Cc1cc(C)c(C)c(S(=O)(=O)NCCN2CCOCC2)c1C	0%	·	1%	10%	3%	1%
CC1(C)CC(N2CCCC2)=CC(=[N+]2CCCCCC2)C1	-48%	-72%	-15%	0.58µM*	-48%	-4%
CCc1c(C)nc2cc(-c3ccccc3)[nH]n2c1=O	3.2µM*	·	?	?	?	11µM*
CCc1nc(Oc2cccc(F)c2)c2oc3ccccc3c2n1	·	·	·	·	·	-2%
Oc1[nH]c(=S)sc1C=C1N=c2ccccc2=N1	?	·	?	?	27%	6µM*
COc1ccc(C(=O)Nc2nc(CC(=O)NCCc3ccccc3OC)cs2)cc1	-6%	·	-6%	?	5%	2.7µM*
CCOC(=O)c1c(C)[nH]c(C2=NNC(=Nc3ccc(OCC)cc3)SC2)c1C	1%	-33%	-5%	?	-7%	?
Cc1ccc(-n2ncc3c(N(CCO)Cc4ccccc4)ncnc32)cc1	·	·	·	·	·	11µM*
Cc1cccc(C(=O)NNC(=O)c2csc(N3CCOCC3)n2)c1C	1%	·	-2%	?	1%	-14%
O=C(NCCn1cc(SCc2ccc(F)cc2)c2ccccc21)c1cccs1	·	-34%	·	·	·	-10%
COc1ccccc1N(C)S(=O)(=O)c1ccc(C(=O)NCC(C)C)cc1	-1%	-34%	-6%	?	1%	4%
N#C/C(=C\c1cccs1)C(=O)Nc1ccccn1	2.2µM*	·	?	?	1.6µM*	3.4µM*
COc1ccccc1/C=N/Nc1cc(C)nc2ccc(C)cc12	16%	·	7%	?	11%	-12%
COc1cc(-c2cc(OC)c3c(C)oc(C)c3c(=O)c2)ccc1OC(=O)c1cccc(Cl)c1	·	·	·	·	·	-9%
CCOC(=O)c1[nH]cnc1N=Nc1c(O)ccc2ccccc12	-8%	-96%	?	13%	-24%	?
CC(C)(C)c1ccc(-c2nc(O)c(CC(=O)O)s2)cc1	-2%	·	3%	?	17%	1.9µM*
Cc1ccc(OCC(=O)Nc2ccc(C)c(F)c2)c([N+](=O)[O-])n1	2.2µM*	·	?	?	2µM*	9.5µM*
O=C(Nc1cc(C(F)(F)F)ccc1Cl)c1cc(S(=O)(=O)NCc2ccccc2)ccc1F	·	·	·	·	·	-6%
Clc1ccc(-c2cn3ccccc3n2)cc1	0.71µM*	·	?	?	0.45µM*	0.67µM*
CCOc1ccc(/C=N/Nc2cc(N3CCOCC3)nc(C)n2)c(O)c1	2%	·	-8%	-12%	-9%	1%
Cc1ccc(-c2ccnc3c(Cl)c(C)nn23)cc1	-3%	·	-2%	4%	-2%[1.84 µM]	?
CCc1nc2ccccc2c(C(=O)Oc2cccc3cccnc23)c1C	7%	-19%	-10%	?	12%	15µM*
SMILES	NPC1 prom act	SMN2 splice up	ELG1 genotoxic	ELG1 DNA repair	Rab9 prom act	FLuc modulator
COc1ccc(N2CCN(CCCNC(=O)c3nnc(Cc4ccc(F)cc4)o3)CC2)cc1	·	·	·	·	·	-15%
CC(C)Nc1nnc(SCC(=O)Nc2ccc3c(c2)C(=O)c2ccccc2C3=O)s1	?	14µM*	-4%	?	3.5µM*	?
CN(C)c1ccc(NC(=O)CCn2c(=S)oc3ccccc32)cc1	13%	1%	16%	12%	17%	4.3µM*
O=C(CO/N=C/c1ccc(OC(F)F)cc1)NCc1ccco1	-5%	1%	-5%	27%	0%	0%
CCOC(=O)CNC(=O)c1cc2c(=O)n3cccc(C)c3nc2n1C	·	·	·	·	·	-5%
O=C(NCc1ccc2c(c1)CCN2C(=O)c1ccccc1)c1ccco1	·	·	·	·	·	-15%
NC(=O)c1ccc(SCC(=O)OCC(=O)NCc2ccco2)c([N+](=O)[O-])c1	0%	·	1%	15%	-5%	3%
Cc1ccc(NC(=O)c2nnn(CC(=O)Nc3ccc4c(c3)OCO4)c2N)cc1C	-1%	·	2%	?	2%	5.4µM*
COc1ccc(/C=C/C(=O)NC(=S)Nc2ccc(N3CCN(C(C)=O)CC3)cc2)cc1	-19%	·	0%	0%	-6%	-3%
NC(=O)c1cnn(-c2cccc(Cl)c2)c1N	-5%	·	1%	14%	-1%	6%
COc1cc(CNC(=O)c2ccc(Cn3nc(C)c(Cl)c3C)o2)cc(OC)c1	-1%	7%	-12%	18µM*	-1%	-2%
CC1CC2OC(=O)C3(C)CCCC(C)(C23)C1(O)CCc1ccoc1 (stereo not given)	0%	·	-4%	15µM*	-9%	1%
CCOC(=O)C1CCN(Cc2cc(Cl)c3ccccc3c2O)CC1	0%	·	-7%	-21%	-11%	2%
COc1ccccc1CNS(=O)(=O)c1ccc2c(c1)CC(C)N2C(=O)C1CCC1 (stereo not given)	-1%	·	0%	-21%	-5%	-1%
O=C(Nc1ccc2c(c1)OCO2)c1cnc2n(c1=O)CCS2	?	13µM*	?	?	3.2µM*	?
CC(C)c1ccc(C2NC(=O)NC3=C2CCc2ccccc23)cc1 (stereo not given)	-5%	-33%	-2%	-12%	1%	0%
Cc1ccc(C(C(=O)NCCc2ccccc2)N(C(=O)c2csnn2)C2CC2)cc1 (stereo not given)	6%	·	0%	2%	4%	1%
COc1ccc(N2CCN(c3cc(C)c4ccc(O)cc4n3)CC2)cc1	-2%	16%	2%	-6%	1%	4%
CCOc1ccc(S(=O)(=O)NC(C)(C)C)cc1-c1nc2c(C(C)(C)C)nn(C)c2c(=O)[nH]1	-1%	-6%	-28%	12µM*	0%	-1%
Oc1ccc(-c2cn3cc(C(F)(F)F)ccc3n2)cc1	0.79µM*	0.89µM*	2.1µM*	?	0.5µM*	0.67µM*
O=C(CCS(=O)(=O)c1ccc(Cl)cc1)Nc1nc(-c2ccncc2)cs1	-2%	·	-2%	7.3µM*	0%	4%
COc1ccc(Cl)cc1NC(=O)Nc1ccccc1SC	-1%	-4%	10%	-10%	-4%	6%
